These results are taken from PubChem BioAssay (NCATS).

Each structure is given as a SMILES string. Results filed as inconclusive are left out. Entries that show only a call come without a potency. Unmarked numbers belong to inactive results. Activity calls are given as the source filed them. Calls follow the shape of the dose curve; as a rule, active = well fitted curve in the direction sought with a large enough effect; inconclusive = small, poorly fitted or top-dose-only effect, or another doubt; inactive = no such curve, though single readings can be large; an effect the other way counts as inactive or inconclusive. Square brackets hold non-standard residues; d marks the D form. Peptide text beside a SMILES is read from it. pGlu = O=C1CC[C@@H](C(=O)O)N1; Thz = O=C(O)[C@@H]1CSCN1

The first assay deals with Aldehyde dehydrogenase, mitochondrial (Homo sapiens) (UniProt P05091). The experiment in a line: qHTS for Inhibitors of the Aldehyde Dehydrogenase Family (ALDH2) Primary screen (AID 2061308). Also: nearly all actives have a fitted effect of over 55% in size. Particulars: ALDH2 enzyme inhibition qHTS, 1536-well; series mostly up to 56 µM.
On to `CN(C)C(=O)NC1(c2ccccc2)CCN(CCC[C@]2(c3ccc(Cl)c(Cl)c3)CCCN(C(=O)c3ccccc3)C2)CC1`, for which the Potency result was “inactive”.

In the case of `Cc1nnc(-c2ccc(-c3ccc(C(=O)Nc4ccc(O)c(N5CCN(C)CC5)c4)cc3)c(C)c2)o1`, the Potency entry was “inactive”.

Turning to `CCCCNc1nc(N)c2[nH]c(=O)n(Cc3ccc(OCCN(C)C)nc3)c2n1`, the Potency entry was “inactive”.

As for `COC(=O)[C@H](CC1C=NC=N1)NCC12CC3CC(CC(C3)C1)C2` (stereo partly drawn), the Potency result is “inactive”.

`O=C(N[C@@H]1CC[C@@H](c2cccc(F)c2F)CN(CC(F)(F)F)C1=O)N1CCC(n2c(=O)[nH]c3ncccc32)CC1`: the Potency result is “inactive”.

Take `CC(C)[C@@H]1C(=O)N(S(C)(=O)=O)[C@@H]2CCN(C(=O)/C=C/CN3CCCCC3)[C@H]21`: the Potency entry is “inactive”.

As to `Clc1cccc(-c2nnnn2Cc2cccnc2)c1Cl`, the Potency result is “inactive”.

For the compound `COc1cncc(C#Cc2ccccn2)c1`, the Potency entry was “inactive”.

For `CC(C)(C)c1cc(Br)cc([C@H](CC(=O)O)NC(=O)CNC(=O)c2cc(O)cc(NC3=NCC(O)CN3)c2)c1` (stereo partly drawn), the Potency entry was “inactive”.

As for `O=C(NCc1ccccn1)Nc1nnc(-c2ccco2)o1`, the Potency result was “inactive”.

Consider `CNc1cc2[nH]c(=O)n(-c3ccc(NC(=O)NS(=O)(=O)c4ccc(Cl)s4)cc3)c(=O)c2cc1F`, for which the Potency result was “inactive”.

As to `C=C1CC[C@H](O)CC1=C/C=C1\CCC[C@]2(C)[C@@H]([C@H](C)/C=C/[C@H](C)C(C)C)CC[C@@H]12`, the Potency entry is “inactive”.

`CN1CC2CN(c3ccc4oc5ccccc5c(=O)c4c3)CC2C1` (stereo not drawn): the Potency entry was “inactive”.

For `CCCCOC(=O)NC(=O)C1c2ccccc2Oc2ccccc21`, the Potency result was “inactive”.

Regarding `O=C1CC[C@@H](C(=O)N2CSC[C@H]2C(=O)O)N1` ([pGlu]-[Thz]-OH), the Potency entry was “inactive”.

As for `O=C(O)C1CN(Cc2ccc(-c3nc4cc(Cc5ccccc5F)ccc4s3)c(F)c2)C1`, the activity change, negative = inhibition was -1.77% [at 11.2 µM].

As for `Cc1cc(C)nc(SCC(=O)Nc2ncc(Cc3cccc4ccccc34)s2)n1`, the Potency entry is “inactive”.

`Cc1cc(C)nc(NS(=O)(=O)c2ccc(NC(=S)NC(=O)COc3ccc(Br)cc3Cl)cc2)n1`: the Potency result was “inactive”.

With `CC[C@H]1OC(=O)[C@H](C)[C@@H](O[C@H]2C[C@@](C)(OC)[C@@H](O)[C@H](C)O2)[C@H](C)[C@@H](O[C@@H]2O[C@H](C)C[C@H](N(C)C)[C@H]2O)[C@@](C)(O)C[C@@H](C)[C@@H]2N[C@@H](COCCOC)OC([C@H]2C)[C@]1(C)O`, the Potency result was “inactive”.

With `Cc1cc(NC(=O)NCCN2CCC(O)(Cc3ccccc3)CC2)c2ccccc2n1`, the Potency entry was “inactive”.

On to `Cc1nnc(-c2ccc3occ(-c4ccc(S(C)=O)cc4)c3c2)o1` (stereo not drawn), for which the Potency entry is “inactive”.

In the case of `CCCC(C(=O)O)c1c(C)nc2ccc(Cl)cc2c1-c1ccccc1` (stereo not drawn), the Potency entry was “inactive”.

Consider `CCc1c(CC(N)=O)c2cc(OCCCP(=O)(O)O)ccc2n1Cc1ccccc1`, for which the Potency entry was “inactive”.

On to `CC(=O)NCC1CN(c2ccc(-c3ccc(CNCc4cn[nH]n4)cc3)c(F)c2)C(=O)O1` (stereo not drawn), for which the Potency result was “inactive”.

`Cc1ccc(-c2cn3c4c(sc3n2)CCCC4)cc1`: the Potency result was “inactive”.

As to `COC(=O)C(Cc1ccc(OCCn2c(=O)sc3cc(C(=O)c4ccccc4)ccc32)cc1)C(=O)OC`, the Potency entry is “inactive”.

For the compound `CC(C)c1nnc(-c2ccc(-c3ccccc3)nc2)n1-c1cccc2nonc12`, the Potency result is “inactive”.

Turning to `COc1cc(O)c(C(=O)O)c(CCc2ccccc2)c1`, the Potency entry is “inactive”.

As for `O=C(O)[C@@H]1C[C@H]2C[C@@H](CCc3nn[nH]n3)CC[C@H]2CN1`, the Potency result was “inactive”.

With `O=C(Nc1cc2cc[nH]c2cn1)c1ccccc1`, the Potency result was “inactive”.

In the case of `COc1ccc(CCN(C)CCCOc2nsc(-c3ccccc3)n2)cc1OC`, the Potency result is “inactive”.

`CNC(=O)O[C@H]1COc2ccc(N3CCN(C4COC4)CC3)cc2[C@@H]1NC(=O)c1ccc(F)cc1`: the Potency entry was “inactive”.

In the case of `O=C(Nc1ccccc1)N1CCN(c2nc(-c3ccccc3)ns2)CC1`, the Potency entry was “inactive”.

Consider `O=C1CC2(CCCC2)[C@H](O)C(=O)N1CCCCN1CCN(c2ncccn2)CC1`, for which the Potency entry was “inactive”.

With `O=C(Nc1ccccc1)N1CCC(Cc2cnc3ccccc3c2)CC1`, the Potency entry is “inactive”.

Take `O=C(Nc1nc2ccc([N+](=O)[O-])cc2s1)C1CCCCC1`: the Potency result was “inactive”.

As for `CCC(=O)N1CCc2cc(OC)c(O)cc2C1`, the Potency result is “inactive”.

For the compound `CN(C)C(=O)C(O)C(Cc1ccccc1)NC(=O)c1cc2cc(Cl)ccc2[nH]1` (stereo not drawn), the Potency result is “inactive”.

`CCOC(CN1CCN(CC(C)C(=O)c2ccccc2)CC1)c1ccccc1` (stereo not drawn): the Potency result is “inactive”.

Regarding `CC(C)Nc1nc(Nc2ccccc2)nc(-c2ccccc2)n1`, the Potency result was “inactive”.

The target in a further assay is Retinaldehyde dehydrogenase 3 (Homo sapiens) (UniProt P47895). Nature of the assay: qHTS for Inhibitors of the Aldehyde Dehydrogenase Family (ALDH1A3) Validation screen (AID 2061312). Also: nearly all actives have a fitted effect of over 45% in size. Also: potency is read from the fitted curve at half-maximal effect. Particulars: ALDH1A3 enzyme inhibition qHTS validation, fluorescence; series mostly up to 84.7 µM. In general terms: qHTS replaces the single test concentration by a dilution series.
As to `CN(C)C(=O)NC1(c2ccccc2)CCN(CCC[C@]2(c3ccc(Cl)c(Cl)c3)CCCN(C(=O)c3ccccc3)C2)CC1`, the Potency entry was “inactive”.

For the compound `Cc1nnc(-c2ccc(-c3ccc(C(=O)Nc4ccc(O)c(N5CCN(C)CC5)c4)cc3)c(C)c2)o1`, the Potency entry is “inactive”.

For `CCCCNc1nc(N)c2[nH]c(=O)n(Cc3ccc(OCCN(C)C)nc3)c2n1`, the Potency result is “inactive”.

For `COC(=O)[C@H](CC1C=NC=N1)NCC12CC3CC(CC(C3)C1)C2` (stereo partly drawn), the Potency entry is “inactive”.

As for `O=C(N[C@@H]1CC[C@@H](c2cccc(F)c2F)CN(CC(F)(F)F)C1=O)N1CCC(n2c(=O)[nH]c3ncccc32)CC1`, the Potency result is “inactive”.

For `CC(C)[C@@H]1C(=O)N(S(C)(=O)=O)[C@@H]2CCN(C(=O)/C=C/CN3CCCCC3)[C@H]21`, the Potency result was “inactive”.

`Clc1cccc(-c2nnnn2Cc2cccnc2)c1Cl`: the Potency entry was “inactive”.

Take `COc1cncc(C#Cc2ccccn2)c1`: the Potency is 22.4 µM (active).

For `CC(C)(C)c1cc(Br)cc([C@H](CC(=O)O)NC(=O)CNC(=O)c2cc(O)cc(NC3=NCC(O)CN3)c2)c1` (stereo partly drawn), the Potency entry was “inactive”.

On to `O=C(NCc1ccccn1)Nc1nnc(-c2ccco2)o1`, for which the Potency entry was “inactive”.

For the compound `CNc1cc2[nH]c(=O)n(-c3ccc(NC(=O)NS(=O)(=O)c4ccc(Cl)s4)cc3)c(=O)c2cc1F`, the Potency result is “inactive”.

Consider `C=C1CC[C@H](O)CC1=C/C=C1\CCC[C@]2(C)[C@@H]([C@H](C)/C=C/[C@H](C)C(C)C)CC[C@@H]12`, for which the Potency was 8.91 µM (active).

For `CN1CC2CN(c3ccc4oc5ccccc5c(=O)c4c3)CC2C1` (stereo not drawn), the Potency entry was “inactive”.

Regarding `CCCCOC(=O)NC(=O)C1c2ccccc2Oc2ccccc21`, the Potency entry was “inactive”.

On to `O=C1CC[C@@H](C(=O)N2CSC[C@H]2C(=O)O)N1` ([pGlu]-[Thz]-OH), for which the Potency entry was “inactive”.

For the compound `O=C(O)C1CN(Cc2ccc(-c3nc4cc(Cc5ccccc5F)ccc4s3)c(F)c2)C1`, the activity change, negative = inhibition is -10% [at 20.1 µM].

With `Cc1cc(C)nc(SCC(=O)Nc2ncc(Cc3cccc4ccccc34)s2)n1`, the Potency entry was “inactive”.

`Cc1cc(C)nc(NS(=O)(=O)c2ccc(NC(=S)NC(=O)COc3ccc(Br)cc3Cl)cc2)n1`: the Potency entry is “inactive”.

As to `CC[C@H]1OC(=O)[C@H](C)[C@@H](O[C@H]2C[C@@](C)(OC)[C@@H](O)[C@H](C)O2)[C@H](C)[C@@H](O[C@@H]2O[C@H](C)C[C@H](N(C)C)[C@H]2O)[C@@](C)(O)C[C@@H](C)[C@@H]2N[C@@H](COCCOC)OC([C@H]2C)[C@]1(C)O`, the Potency result was “inactive”.

Regarding `Cc1cc(NC(=O)NCCN2CCC(O)(Cc3ccccc3)CC2)c2ccccc2n1`, the Potency entry is “inactive”.

On to `CCCC(C(=O)O)c1c(C)nc2ccc(Cl)cc2c1-c1ccccc1` (stereo not drawn), for which the Potency result was “inactive”.

As to `CCc1c(CC(N)=O)c2cc(OCCCP(=O)(O)O)ccc2n1Cc1ccccc1`, the Potency entry is “inactive”.

For the compound `CC(=O)NCC1CN(c2ccc(-c3ccc(CNCc4cn[nH]n4)cc3)c(F)c2)C(=O)O1` (stereo not drawn), the Potency was 3.98 µM (active).

Take `Cc1ccc(-c2cn3c4c(sc3n2)CCCC4)cc1`: the Potency is 25.1 µM (active).

In the case of `COC(=O)C(Cc1ccc(OCCn2c(=O)sc3cc(C(=O)c4ccccc4)ccc32)cc1)C(=O)OC`, the Potency entry was “inactive”.

`CC(C)c1nnc(-c2ccc(-c3ccccc3)nc2)n1-c1cccc2nonc12`: the Potency result is “inactive”.

Regarding `O=C(O)[C@@H]1C[C@H]2C[C@@H](CCc3nn[nH]n3)CC[C@H]2CN1`, the Potency was 10 µM (active).

In the case of `O=C(Nc1cc2cc[nH]c2cn1)c1ccccc1`, the Potency was 39.8 µM (active).

Take `COc1ccc(CCN(C)CCCOc2nsc(-c3ccccc3)n2)cc1OC`: the Potency entry is “inactive”.

Take `CNC(=O)O[C@H]1COc2ccc(N3CCN(C4COC4)CC3)cc2[C@@H]1NC(=O)c1ccc(F)cc1`: the Potency result was “inactive”.

Take `O=C(Nc1ccccc1)N1CCN(c2nc(-c3ccccc3)ns2)CC1`: the Potency result was “inactive”.

As for `O=C1CC2(CCCC2)[C@H](O)C(=O)N1CCCCN1CCN(c2ncccn2)CC1`, the Potency result is “inactive”.

`O=C(Nc1ccccc1)N1CCC(Cc2cnc3ccccc3c2)CC1`: the Potency entry was “inactive”.

As to `O=C(Nc1nc2ccc([N+](=O)[O-])cc2s1)C1CCCCC1`, the Potency is 3.98 µM (active).

For `CCC(=O)N1CCc2cc(OC)c(O)cc2C1`, the Potency was 22.4 µM (active).

On to `CN(C)C(=O)C(O)C(Cc1ccccc1)NC(=O)c1cc2cc(Cl)ccc2[nH]1` (stereo not drawn), for which the Potency entry is “inactive”.

Take `CCOC(CN1CCN(CC(C)C(=O)c2ccccc2)CC1)c1ccccc1` (stereo not drawn): the Potency entry is “inactive”.

As for `CC(C)Nc1nc(Nc2ccccc2)nc(-c2ccccc2)n1`, the Potency entry was “inactive”.
